Results taken from PubChem BioAssay (NCI).
The panel holds about 83,000 compounds, 20% with a hit somewhere; the sample as a whole holds those more often.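 Assay: single dose, 48 h. Readout: percent growth (0 = no net growth; negative = cell death). Active: <10.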 Values without a mark were called inactive. Active and inactive are the calls of the source.

Experiments:
Assay in all cases: NCI-60 one-dose screen, 48 h (100 = growth as untreated, 0 = no growth, -100 = all killed)
SK-MEL-2 melanoma = details: 10 µM unless noted
EKVX NSCLC = details: 10 µM unless noted
SN12C renal = details: 10 µM unless noted
UO-31 renal = details: 10 µM unless noted
TK-10 renal = details: 10 µM unless noted
ACHN renal = details: 10 µM unless noted
CAKI-1 renal = details: 10 µM unless noted
A498 renal = details: 10 µM unless noted
CCRF-CEM leukemia = details: 10 µM unless noted
OVCAR-8 ovarian = details: 10 µM unless noted
OVCAR-5 ovarian = details: 10 µM unless noted
SK-OV-3 ovarian = details: 10 µM
IGROV1 ovarian = details: 10 µM unless noted
OVCAR-3 ovarian = details: 10 µM unless noted
HS 578T breast = details: 10 µM unless noted
NCI/ADR-RES ovarian = details: 10 µM unless noted
MOLT-4 leukemia = details: 10 µM unless noted
SR leukemia = details: 10 µM unless noted
RPMI-8226 leukemia = details: 10 µM
OVCAR-4 ovarian = details: 10 µM unless noted

| Compound | growth (SK-MEL-2 melanoma) | growth (EKVX NSCLC) | growth (SN12C renal) | growth (UO-31 renal) | growth (TK-10 renal) | growth (ACHN renal) | growth (CAKI-1 renal) | growth (A498 renal) | growth (CCRF-CEM leukemia) | growth (OVCAR-8 ovarian) | growth (OVCAR-5 ovarian) | growth (SK-OV-3 ovarian) | growth (IGROV1 ovarian) | growth (OVCAR-3 ovarian) | growth (HS 578T breast) | growth (NCI/ADR-RES ovarian) | growth (MOLT-4 leukemia) | growth (SR leukemia) | growth (RPMI-8226 leukemia) | growth (OVCAR-4 ovarian) |
| --- | --- | --- | --- | --- | --- | --- | --- | --- | --- | --- | --- | --- | --- | --- | --- | --- | --- | --- | --- | --- |
| CN1CCc2cccc3c2C1Cc1ccc(O)c(O)c1-3 (stereo unspecified) | 117% | 75.4% | 88.4% | 64.2% | 129% | 73% | 63.4% | 103% | 37.9% | 89% | 88.3% | 102% | 76.2% | 28% | 99.1% | 81% | – | – | – | – |
| C=C[C@H]1C[C@@H]2C[C@@H]3[C@H]4C/C=C\C(=O)NCCCC5NC(=O)C(=C(O)/C=C/[C@@H]4CC(=O)[C@H]3[C@@H]2[C@H]1C)C5=O (stereo partly specified) | -54% (active) | 61.6% | -60.7% (active) | -87.4% (active) | -94.5% (active) | -93.3% (active) | 29% | -93.5% (active) | – | -84.7% (active) | -92.7% (active) | -100% (active) | -62.8% (active) | -95.3% (active) | – | -73.4% (active) | -68.9% (active) | -55.9% (active) | -54.5% (active) | -78.1% (active) |
| CN1CCN(C)c2cncc(Br)c2C1=O | 118% | -82.7% (active) | 101% | 79.5% | 126% | 108% | -89.3% (active) | 85% | – | – | 104% | 101% | 108% | 109% | – | 98.3% | 98.5% | 84.1% | 93.8% | 115% |
| CCC(C)[C@H]1O[C@]2(CC[C@@H]1C)C[C@@H]1C[C@@H](C/C=C(\C)[C@@H](OC3C[C@H](OC)C(O[C@H]4C[C@H](OC)[C@@H](O)[C@H](C)O4)[C@H](C)O3)[C@@H](C)/C=C/C=C3\CO[C@@H]4[C@H](O)C(C)=C[C@@H](C(=O)O1)[C@]34O)O2 (stereo partly specified) | -9.26% (active) | 4.67% (active) | 14.6% | 9.45% (active) | 30.2% | -66.3% (active) | -15.1% (active) | -23.7% (active) | 25.9% | – | 24.4% | 50.8% | 27.3% | -26.5% (active) | 26% | 7.07% (active) | – | – | – | – |
| Cc1nc(NN)c([N+](=O)[O-])c(NN)n1 | 104% | 112% | 103% | 94.5% | 118% | 110% | 99.1% | 142% | -28.1% (active) | 102% | 92.8% | 121% | 108% | 99.9% | 139% | 119% | 89.6% | – | 82.5% | 114% |
| CCCCc1ccc(NC(=O)C(F)(F)F)cc1 | 99% | 120% | 98.3% | 83.8% | 95.4% | 102% | 105% | 84.1% | – | 95.1% | 99.6% | 109% | 113% | 106% | – | 103% | 74.9% | 86.4% | 91.4% | – |
| CC1SC(c2cccc(Oc3ccccc3)c2)N(CCc2cccs2)C1=O (stereo unspecified) | -75.7% (active) | -24.1% (active) | -86.3% (active) | -17.7% (active) | -16.2% (active) | -12.8% (active) | -37.4% (active) | -56.6% (active) | – | 0% (active) | -13.9% (active) | -8.94% (active) | -23.6% (active) | -98.1% (active) | -44.8% (active) | -28% (active) | -2.19% (active) | -2.19% (active) | -13.5% (active) | 8.45% (active) |
| O=C1/C(=C/c2ccc(Oc3ccccc3)cc2)N=C(c2ccccc2)N1CCc1cccs1 | 75.5% | 95.7% | 91.3% | 67.6% | 80.6% | 96.1% | 67.9% | 59.7% | 79.1% | 88.6% | 109% | 106% | 71.5% | 106% | 58.7% | 83.9% | – | 81% | 69.7% | 78% |
| COc1ccc(/C=C2\SC(=O)N(CN3CCN(c4cc5c(cc4F)c(=O)c(C(=O)O)cn5C4CC4)CC3)C2=O)cc1 | 101% | 97.4% | 108% | 80.2% | 104% | 111% | 94.1% | – | 111% | 98.5% | 108% | – | 113% | 110% | 108% | 103% | 116% | 102% | 99.9% | 104% |
| FC(F)(F)Oc1ccc2c(c1)C[C@H]1C[C@@H](c3ccoc3)N2O1 | 118% | 93.9% | 110% | 100% | 97.4% | 94% | 82.6% | 93.2% | 102% | 101% | 91.5% | 106% | 108% | 112% | – | 98.3% | – | 98.3% | 92.3% | – |
| COC(=O)[C@@]12CC[C@@H](C)[C@]3(C[C@@H](c4ccoc4)OC3=O)[C@H]1CC[C@@H]1O[C@@]12C | 96.9% | 94.8% | 98.8% | 78.9% | 103% | 105% | 94.4% | – | 107% | 102% | 91.4% | – | 103% | 110% | 98.7% | 102% | 110% | 110% | 110% | 104% |
| O=c1ccc2ccccc2o1 | 101% | 109% | 109% | 89.9% | 98.3% | 93.8% | 89.7% | 96.4% | 87.4% | 105% | 104% | 111% | 111% | 111% | 105% | 105% | – | – | – | – |
| O=C(CCc1nnc2sc(/C=C\c3ccccc3)nn12)c1nc2ccccc2[nH]1 | 98.1% | 88.6% | 91.9% | 70.4% | 113% | 99.5% | 93.4% | 65.2% | – | 92.7% | 116% | 97.2% | 96% | 115% | 83.1% | 89.5% | 62.8% | 63.5% | 72% | – |
| COc1cc(-c2nc3ccccc3o2)cc(CN2CCN(c3ccccc3)CC2)c1O | 75% | 71.8% | 66.2% | 43.8% | 117% | 73.6% | 84.9% | 77.6% | – | – | 117% | 116% | 86.8% | – | 110% | 69.4% | 92.5% | 45.1% | 53.2% | 84.6% |
| O=S(=O)(Nc1ccc(Cl)c(Cl)c1)c1ccc(-c2cnc(C3CC3)o2)cc1 | 37.4% | 33.8% | 41.2% | 44% | 51.3% | 45.1% | 35.9% | – | 18.9% | 33.3% | 34.2% | – | 27% | -17.8% (active) | -18.5% (active) | 5.86% (active) | 32.4% | 43.7% | 24.6% | 46.4% |
| CCCCC(O)Cn1ncc(C(=O)OCC)c1NC(=O)NCc1ccccc1C(F)(F)F (stereo unspecified) | 104% | 101% | 99.7% | 82.6% | 96.3% | 97.4% | 84.2% | – | 104% | 98.7% | 105% | – | 99% | 108% | 106% | 98.7% | 93.9% | 87.9% | 88.6% | 85% |
| O=C1CCC(N2C(=O)c3cccc(NCCOCCOCCNC(=O)c4cc5c(o4)C(=O)c4ccccc4C5=O)c3C2=O)C(=O)N1 (stereo unspecified) | -27.8% (active) | 55.9% | -90.6% (active) | 51% | 36.1% | 41.9% | 22% | – | 14.5% | – | -90.8% (active) | – | -16.1% (active) | -40.6% (active) | -29.7% (active) | 93.7% | 6.06% (active) | 9.2% (active) | – | -93.5% (active) |
